In the library only some 19% were active in any assay of this set; here they are far more common.
TDP1 cell noCPT: qHTS for Inhibitors of human tyrosyl-DNA phosphodiesterase 1 (TDP1): qHTS in cells in absence of CPT | AID 686978, 2013 | DT40 Tdp1-/- hTDP1 cells, no CPT, ATP luminescence, 48 h | Potency, µM (top dose mostly 46.2 µM), most hits filed as inhibitors | actives 15% (n = 420,000); note: nearly all actives have a fitted effect of over 55% in size
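No-CPT arm: Tdp1-/-;hTDP1 DT40 cells (400/well) plus compounds, incubated ≥48 hr at 37 °C. Readout CellTiter-Glo luminescence.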
HT1080 IDH1KD tx: qHTS for induction of synthetic lethality in tumor cells producing 2HG: qHTS for the HT-1080-IDH1KD cell line. HT-1080 IDH1 knockdown viability, ATP luminescence, 48 h. Potency, µM (highest dose often 46.1 µM), usual class: cytotoxic. actives 2% (n = 360,000)
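In this qHTS, HT-1080 cells depleted of IDH1 are exposed for 48 h at 37 °C to compound titrations. Toxicity is scored from CellTiter-Glo luminescence, with DMSO as full viability and medium alone as none.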
IL1B secr inh: qHTS for Inhibitors of Inflammasome Signaling: IL-1-beta AlphaLISA Primary Screen; THP-1 LPS/ATP IL-1B secretion, AlphaLISA, 16 h; active compounds read low; actives 4.7% (n = 360,000); activity change, % at 57.5 µM; AID 743279, 2014; in the data active = activity change below about -50%; inconclusive = mostly about -30% to -49%
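THP-1 cells pretreated 1 hr with compounds (up to 57.5 uM final), then stimulated with LPS (250 ng/mL final) plus ATP (1.25 mM final); secreted IL-1B measured by AlphaLISA after 16 hr, decreased signal indicating inhibition.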
TDP1 cell CPT: qHTS for Inhibitors of human tyrosyl-DNA phosphodiesterase 1 (TDP1): qHTS in cells in presence of CPT. Potency, µM (titrated, usually from 46.2 µM), actives largely listed as inhibitors. actives 12% (n = 420,000). chicken DT40 Tdp1-/-;hTDP1 cells + 20 nM CPT, ATP luminescence, 48 h; note: nearly all actives have a fitted effect of over 55% in size
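Chicken DT40 Tdp1-/- cells complemented with human TDP1, 400 cells/well, exposed to compounds plus 20 nM camptothecin for at least 48 h at 37 C; viability read as ATP content by CellTiter-Glo luminescence.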
HT1080-NT tox: qHTS for induction of synthetic lethality in tumor cells producing 2HG: qHTS for the HT-1080-NT fibrosarcoma cell line. HT-1080-NT fibrosarcoma viability, CellTiter-Glo ATP luminescence, 48 h. Potency, µM (doses to about 46.1 µM), actives largely listed as cytotoxic. actives 1.6% (n = 360,000). AID 686970, 2013;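 note: NT is the 2HG producing partner of a matched IDH1 knockdown line; nearly all actives have a fitted effect of over 55% in size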
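Fibrosarcoma NT cells, 750 per well in 5% FBS RPMI, were exposed to compound for 48 hours. Viability: CellTiter-Glo luminescence.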
A number is an active result; ! = a repeat was not active. Unless noted, calls come from the whole dose curve; as a rule, active = well fitted curve in the direction sought with a large enough effect; inconclusive = small, poorly fitted or top-dose-only effect, or another doubt; inactive = no such curve, though single readings can be large; an effect the other way counts as inactive or inconclusive.

CC(=O)CSc1nc2cc3c(cc2cc1C#N)OCCO3 was read as TDP1 cell noCPT inconclusive, HT1080 IDH1KD tx inactive, IL1B secr inh inactive, TDP1 cell CPT 15µM and HT1080-NT tox inactive.
Screening CCCCc1oc2ccccc2c1C(=O)c1cc(I)c(N(CC)CCOCC)c(I)c1 returned TDP1 cell noCPT 4.5µM and TDP1 cell CPT 7.1µM.
CCN(CC)c1ccc(/C=C/c2cccc[n+]2C)c(OC)c1 was read as TDP1 cell noCPT 0.0517µM, HT1080 IDH1KD tx inconclusive, IL1B secr inh -91.8, TDP1 cell CPT 1.16µM and HT1080-NT tox inconclusive.
Screening C[C@@H](C(=O)NCc1c(F)cccc1Cl)N1C(=O)N2CCc3c([nH]c4ccccc34)[C@@]2(C)C1=O returned TDP1 cell noCPT 21µM, HT1080 IDH1KD tx inactive, IL1B secr inh inactive, TDP1 cell CPT 18µM and HT1080-NT tox inactive.
Cn1c(CSCc2ccc(Cl)cc2)nnc1SCC(=O)Nc1nccs1 was read as TDP1 cell noCPT inconclusive, HT1080 IDH1KD tx inactive, IL1B secr inh inactive, TDP1 cell CPT inconclusive and HT1080-NT tox inactive.
O=C(Cc1cn(Cc2cccc(Cl)c2)c2ccccc12)N1CCCCCC1 was read as TDP1 cell noCPT inconclusive, HT1080 IDH1KD tx inactive, IL1B secr inh -65, TDP1 cell CPT inconclusive and HT1080-NT tox inactive.
For COc1ccc(C(=O)NCCCN2CCOCC2)cc1OC the results were TDP1 cell noCPT inactive, HT1080 IDH1KD tx inactive, IL1B secr inh inactive, TDP1 cell CPT inactive and HT1080-NT tox inactive.
Screening NC(=S)NN=C(c1ccc(Br)cc1)C1CC1 returned TDP1 cell noCPT inconclusive, HT1080 IDH1KD tx inactive, IL1B secr inh -75.6, TDP1 cell CPT inconclusive and HT1080-NT tox inactive.
For COc1cccc(C(=O)Nc2ccc(-n3nncc3C(C)(C)C)cc2)c1 the results were TDP1 cell noCPT 21µM, HT1080 IDH1KD tx inactive, IL1B secr inh inactive, TDP1 cell CPT inconclusive and HT1080-NT tox inactive.
O=[N+]([O-])c1ccccc1Oc1ncccc1[N+](=O)[O-] was read as TDP1 cell noCPT inactive, HT1080 IDH1KD tx inactive, IL1B secr inh inactive, TDP1 cell CPT inactive and HT1080-NT tox inactive.
Screening O=C(CCNC(=O)c1ccccc1Cl)Nc1nc(-c2ccc3ccccc3c2)cs1 returned TDP1 cell noCPT inconclusive, HT1080 IDH1KD tx inactive, IL1B secr inh inconclusive, TDP1 cell CPT inconclusive and HT1080-NT tox inactive.
Screening COc1cccc(-c2cc(N3C(=O)Nc4ccccc4N3O)n[nH]2)c1 returned TDP1 cell noCPT inactive, HT1080 IDH1KD tx inactive, IL1B secr inh inactive, TDP1 cell CPT inactive and HT1080-NT tox inactive.
CCOc1ccc(CNS(=O)(=O)c2ccc3c(c2)CC(C)N3C(C)=O)cc1OC (centres undefined) was read as TDP1 cell noCPT 11.6µM and TDP1 cell CPT 13µM.
For Cc1cccc(NC(=O)c2ccccc2O)c1C the results were TDP1 cell noCPT inconclusive, HT1080 IDH1KD tx inactive, IL1B secr inh -61, TDP1 cell CPT 21µM and HT1080-NT tox inconclusive.
Screening O=C(C1=C[C@@H](c2csc3ccccc23)C[C@@H](OCCCCO)O1)N1CCN(Cc2ccc3c(c2)OCO3)CC1 returned TDP1 cell noCPT inconclusive, HT1080 IDH1KD tx inactive, IL1B secr inh inconclusive, TDP1 cell CPT inconclusive and HT1080-NT tox inactive.
Screening CN1CCN(C(=O)CCN2C(=O)/C(=C/c3ccc(F)cc3)SC2=S)CC1 returned TDP1 cell noCPT 18µM, HT1080 IDH1KD tx inactive, IL1B secr inh -102, TDP1 cell CPT inconclusive and HT1080-NT tox inactive.
CCOC(=O)CSC1=C(C#N)C(c2ccc(F)cc2)C(C(C)=O)=C(C)N1 (centres undefined) was read as TDP1 cell noCPT inconclusive, HT1080 IDH1KD tx inactive, IL1B secr inh inactive, TDP1 cell CPT inactive and HT1080-NT tox inactive.
`Cc1ccc2oc(C(=O)N(Cc3ccccc3)C3CCS(=O)(=O)C3)c(C)c2c1` (centres undefined) gave TDP1 cell noCPT inactive, HT1080 IDH1KD tx inactive, IL1B secr inh inactive, TDP1 cell CPT inconclusive and HT1080-NT tox inactive.
`CCNc1ncc2nc(-c3cc(F)cc(F)c3)c(=O)n(C3CC3)c2n1` gave TDP1 cell noCPT inactive and TDP1 cell CPT inactive.
`Cn1nnnc1SCc1ccc(C(=O)Nc2nccs2)cc1` gave TDP1 cell noCPT inactive, HT1080 IDH1KD tx inactive, IL1B secr inh inactive, TDP1 cell CPT inactive and HT1080-NT tox inconclusive.
`O=C(NCc1ccccc1)C1=C[C@H](c2csc3ccccc23)C[C@H](OCCCCO)O1` gave TDP1 cell noCPT 18µM, HT1080 IDH1KD tx inactive, IL1B secr inh inactive, TDP1 cell CPT 16µM and HT1080-NT tox inactive.
`COc1ccccc1C(=O)Nc1ccnn1C1CCN(C/C=C/c2ccccc2)CC1` gave TDP1 cell noCPT inconclusive, HT1080 IDH1KD tx inactive, IL1B secr inh inactive, TDP1 cell CPT 23.1µM and HT1080-NT tox inactive.
For NC(=O)c1ccc(NC(=O)COC(=O)CCC2CCCC2)cc1 the results were TDP1 cell noCPT inactive, HT1080 IDH1KD tx inactive, IL1B secr inh inactive, TDP1 cell CPT inactive and HT1080-NT tox inactive.
Cn1c(=O)n(-c2cccc(Cl)c2)c(=O)c2sc3ccccc3c21 was read as TDP1 cell noCPT inconclusive and TDP1 cell CPT inactive.
Screening Cc1ccc(N(CCC#N)C(=O)COC(=O)c2cc(C)oc2C)cc1 returned TDP1 cell noCPT inactive, HT1080 IDH1KD tx inactive, IL1B secr inh inactive, TDP1 cell CPT inconclusive and HT1080-NT tox inactive.
Screening Cc1cc(C)c2c(NC(=S)NC(=O)c3ccccc3)nn(C)c2n1 returned TDP1 cell noCPT inactive, HT1080 IDH1KD tx inactive, IL1B secr inh inactive, TDP1 cell CPT inactive and HT1080-NT tox inactive.
`O=C1CC[C@@H](C(=O)N2CSC[C@@H]2C(=O)Nc2cccc(C(F)(F)F)c2)N1` gave TDP1 cell noCPT inactive, HT1080 IDH1KD tx inactive, IL1B secr inh inactive, TDP1 cell CPT inactive and HT1080-NT tox inactive.
For CCOc1ccc(CCNC(=O)CCc2cn(Cc3ccc(F)cc3)c3ccccc23)cc1 the results were TDP1 cell noCPT 21µM and TDP1 cell CPT inconclusive.
`CNCc1cc2ccc(C)cc2[nH]c1=O` gave TDP1 cell noCPT inconclusive, HT1080 IDH1KD tx inactive, IL1B secr inh inactive, TDP1 cell CPT 16µM and HT1080-NT tox inactive.
For Cc1cc(C)c(S(=O)(=O)NCc2ccc3c(c2)CCN3C(=O)c2ccccc2)c(C)c1 the results were TDP1 cell noCPT 10.3µM and TDP1 cell CPT 14.6µM.
Screening COC(=O)c1ccc(/C=C/c2ccc3cccc(OC(C)=O)c3n2)cc1 returned TDP1 cell noCPT 20.6µM, HT1080 IDH1KD tx inconclusive, IL1B secr inh inactive, TDP1 cell CPT 18.4µM and HT1080-NT tox inactive.

Bioassay records deposited in PubChem BioAssay by National Center for Advancing Translational Sciences (NCATS).
